Source: PubChem BioAssay (NCATS)
Results filed as inconclusive are left out. Unmarked numbers belong to inactive results. Calls follow the shape of the dose curve; as a rule, active = well fitted inhibition curve with a large enough effect; inconclusive = small, poorly fitted or top-dose-only effect; inactive = no such curve, though single readings can be large or run the other way.

target: Retinaldehyde dehydrogenase 3 (Homo sapiens) (UniProt P47895); test: qHTS for Inhibitors of the Aldehyde Dehydrogenase Family (ALDH1A3) Primary screen (AID 2061315); conditions: ALDH inhibition qHTS; series mostly up to 56 µM; activity change, negative = inhibition: at the top concentration;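 also: plate controls were DMSO vehicle for no effect and reference inhibitor for full effect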

Compared with `O=C1CCc2cc(S(=O)(=O)Nc3ccc(F)cc3)ccc2N1`, `O=c1c2ccc(C(F)(F)F)cc2nc2sc(Nc3ccc4c(c3)CCC4)nn12` is higher in “activity change, negative = inhibition” value: -1.08% for the first, 2.09% for the second.

Going from `c1csc(CNc2ncnc3ccc(-c4ccc5c(c4)OCO5)cc23)c1` to `CCNC(=O)c1ccc(-c2ccc3ncnc(NCC(C)(C)C)c3c2)o1`, the “activity change, negative = inhibition” value falls from 5.29% to -12.6%.

First: CC1=C(C(=O)c2ccccc2)C(c2ccccc2Cl)N=C(Nc2nc3ccccc3o2)N1 (stereo unspecified)
Second: COc1ccc(CN(Cc2ccccc2)C(=O)c2ccc(OC)cc2O)cc1
The “activity change, negative = inhibition” value of the first is higher: 8.77% for the first, -3.25% for the second.

Compared with `CCOc1ccc(CCNC(=O)C2CCCCC2)cc1OCC`, `COc1cc(O)c(C(CC(=O)N2CC(C)CC(C)C2)c2ccc3c(c2)OCCO3)c(OC)c1` (stereo unspecified) is higher in “activity change, negative = inhibition” value: -1.76% for the first, 3.01% for the second.

Compared with `O=C(Nc1ccc(Cl)c(C(F)(F)F)c1)Nc1nnc(-c2cccnc2)s1`, `Cc1ccnc(NC(=S)N2CC3CN(c4cccc(C(F)(F)F)c4)CC3C2)c1` (stereo unspecified) is lower in “activity change, negative = inhibition” value: 12.8% for the first, -14.8% for the second.

Compared with `C=C[C@H](/C=C\c1ccc(O)cc1)c1ccc(O)cc1`, `O=[S+]([O-])(Nc1ccc(C2CCNCC2)cc1)c1ccc(NCc2ccc(Br)cc2O)cc1` is higher in “activity change, negative = inhibition” value: 2.27% for the first, 10.3% for the second.

First: N[C@@H](Cc1ccc(O[S+](=O)([O-])c2cccc3cccnc23)cc1)C(=O)N1CCN(c2ccccc2)CC1
Second: CCCCCNc1oc(-c2cccc3ccccc23)nc1C#N
The “activity change, negative = inhibition” value of the first is higher: 1.97% for the first, -9.77% for the second.

With `CC/C=C/CC1=C(CCCCC(CCC(=O)O)OC(C)=O)CCC1=O` (stereo unspecified) the “activity change, negative = inhibition” value was -8.73%.

`CC(=O)O[C@@](C)(C(=O)/C=C/C(C)(C)O)[C@H]1[C@H](O)C[C@@]2(C)[C@@H]3CC=C4[C@@H](C=C(O)C(=O)C4(C)C)[C@]3(C)C(=O)C[C@]12C` was tested, and the “activity change, negative = inhibition” value was -4.57% [at 28 µM].
